Measurements from PubChem BioAssay (EPA / NIEHS).
Records with an inconclusive call do not appear. Active and inactive are the calls of the source. Rule for the calls, unless noted: active = hit-call score of the fitted dose curve at least 0.9, where 1 is the maximum; inconclusive = response in the unintended direction; inactive = score below 0.9.

Assays:
[1] = ATG_NRF2_ARE_CIS: Attagene CIS-FACTORIAL HepG2 Assay for human Nuclear Factor Erythroid 2 Related Factor 2 (NFR2) response to Antioxidant Response Elements (ARE) (AID 2282992; active = hit-call score of the fitted dose curve at least 0.9, where 1 is the maximum; inactive = score below 0.9;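 for AC50: reporter mRNA level measured by RT-PCR and capillary electrophoresis fluorescence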); conditions: HepG2 Attagene ARE/NRF2 reporter, transcription factor activity; actives raise or lower the signal
How it was run: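 Multiplexed reporter mRNA profiling in HepG2 after a 24 h chemical exposure. Curves fitted in both directions relative to DMSO negative control.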

[2] = ATG_Oct_MLP_CIS: Attagene CIS-FACTORIAL HepG2 Assay for human Octamer-Binding Transcription Factor (Oct) (AID 2282993; active = hit-call score of the fitted dose curve at least 0.9, where 1 is the maximum; inactive = score below 0.9); conditions: HepG2 Attagene cis-factorial Oct reporter, mRNA; actives raise or lower the signal
How it was run: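 After 24 h compound exposure, transfected HepG2 cells were lysed for total RNA; reporter-specific cDNA was PCR-amplified, fluorescently labelled and sized by capillary electrophoresis. Bidirectional curve fitting used DMSO as baseline.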

[3] = biological target: Cellular tumor antigen p53 (Homo sapiens) (UniProt P04637); assay: ATG_p53_CIS: Attagene CIS-FACTORIAL HepG2 Assay for human p53 Transcription Factor (AID 2282994; active = hit-call score of the fitted dose curve at least 0.9, where 1 is the maximum; inactive = score below 0.9); conditions: HepG2 p53 cis-element reporter, Attagene mRNA; actives raise or lower the signal
How it was run: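 Multiplexed reporter mRNA assay in human HepG2 liver cells; cis-regulated units report endogenous factor activity. Values come from bidirectional curve fitting against DMSO negative control after 24 h treatment.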

[4] = biological target: human Peroxisome Proliferator-activated Receptor alpha (PPARa), PPARA (gene 5465) (UniProt Q07869); assay: ATG_PPARa_TRANS: Attagene TRANS-FACTORIAL HepG2 Assay for human Peroxisome Proliferator-activated Receptor alpha (PPARa) (AID 2283001)
How it was run: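 HepG2 cells transiently transfected with multiplexed GAL4-UAS reporters driven by exogenous chimeric NR-Gal4 proteins; reporter mRNA measured after 24 h dosing. Read-out by RT-PCR, 6-FAM labelling, HpaI digestion and capillary electrophoresis; gain of signal versus DMSO.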

[5] = biological target: Peroxisome proliferator-activated receptor gamma (Homo sapiens) (UniProt P37231); assay: ATG_PPARg_TRANS: Attagene TRANS-FACTORIAL HepG2 Assay for human Peroxisome Proliferator-activated Receptor-gamma (PPARg) (AID 2283007)
How it was run: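 Transient transfection of HepG2 with GAL4-UAS-driven reporter units; chemical dosing 24 h; total RNA → oligo(dT) RT → PCR with reporter primers → 6-FAM primer extension → HpaI digest 2 h 37 C → capillary electrophoresis. Positive direction vs DMSO.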

[6] = biological target: Nuclear receptor subfamily 1 group I member 2 (Homo sapiens) (UniProt O75469); assay: ATG_PXR_TRANS: Attagene TRANS-FACTORIAL HepG2 Assay for human Pregnane X Receptor (PXR) (AID 2283008)
How it was run: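 Measures mRNA induction of a GAL4-UAS-driven reporter in human HepG2 cells transiently expressing PXR fused to Gal4, following 24 h treatment. DMSO served as negative control and baseline.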

[7] = biological target: human Retinoic Acid Receptor gamma (RARg), RARG (gene 5916) (UniProt P13631); assay: ATG_RARg_TRANS: Attagene TRANS-FACTORIAL HepG2 Assay for human Retinoic Acid Receptor gamma (RARg) (AID 2283009)
How it was run: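 HepG2 transiently transfected with GAL4-UAS reporter units and chimeric NR-Gal4 constructs; 24 h compound exposure. Reporter mRNA quantified by RT-PCR, FAM labeling, HpaI digestion and capillary electrophoresis; gain-of-signal versus DMSO.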

[8] = biological target: Retinoic acid receptor RXR-alpha (Homo sapiens) (UniProt P19793); assay: ATG_RXRa_TRANS: Attagene TRANS-FACTORIAL HepG2 Assay for human Retinoid X Receptor alpha (RXRa) (AID 2283012)
How it was run: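 HepG2 cells transiently transfected with GAL4-UAS reporter units and chimeric RXRa-Gal4 protein, treated 24 h. Reporter mRNA measured by RT-PCR, fluorescent labelling, HpaI digestion and capillary electrophoresis. Induction fitted against DMSO.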

[9] = biological target: human Retinoid X Receptor beta (RXRb), RXRB (gene 6257) (UniProt P28702); assay: ATG_RXRb_TRANS: Attagene TRANS-FACTORIAL HepG2 Assay for human Retinoid X Receptor beta (RXRb) (AID 2283013)
How it was run: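 HepG2 cells were transiently transfected with multiplexed GAL4-UAS reporters and a chimeric RXRb-Gal4 construct, then exposed for 24 h. Reporter mRNA was quantified by RT-PCR, FAM labeling, HpaI digestion and capillary electrophoresis; gain of signal was scored against DMSO.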

[10] = biological target: Retinoic acid receptor alpha (Homo sapiens) (UniProt P10276); assay: ATG_RARa_TRANS: Attagene TRANS-FACTORIAL HepG2 Assay for human Retinoic Acid Receptor alpha (RARa) (AID 2283005)
How it was run: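 HepG2 transiently transfected with multiplex GAL4-UAS reporter units including a human RARa–GAL4 chimera; 24 h compound exposure. Reporter mRNA quantified by RT-PCR, 6-FAM labeling and capillary electrophoresis; gain of signal versus DMSO.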

[11] = biological target: human RAR-related Orphan Receptor beta (RORb), RORB (gene 6096) (UniProt Q92753); assay: ATG_RORb_TRANS: Attagene TRANS-FACTORIAL HepG2 Assay for human RAR-related Orphan Receptor beta (RORb) (AID 2283010)
How it was run: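 HepG2 cells transiently transfected with GAL4-UAS reporter units expressing chimeric NR-Gal4 protein; reporter mRNA measured 24 h after dosing by RT-PCR, 6-FAM labelling and capillary electrophoresis. Gain-of-signal fitted relative to DMSO baseline.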

[12] = biological target: human RAR-related Orphan Receptor gamma (RORg), RORC (gene 6097) (UniProt P51449); assay: ATG_RORg_TRANS: Attagene TRANS-FACTORIAL HepG2 Assay for human RAR-related Orphan Receptor gamma (RORg) (AID 2283011)
How it was run: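 Readout: reporter transcript induction (RT-PCR, fluorescent primer extension, capillary electrophoresis) after 24 h compound exposure of transiently transfected HepG2 cells carrying a RORg-Gal4 chimera and GAL4-UAS reporters; DMSO served as baseline, with increasing signal fitted.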

[13] = biological target: human Retinoic Acid Receptor beta (RARb), RARB (gene 5915) (UniProt P10826); assay: ATG_RARb_TRANS: Attagene TRANS-FACTORIAL HepG2 Assay for human Retinoic Acid Receptor beta (AID 2283004)
How it was run: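 HepG2 cells transiently transfected with multiplexed GAL4-UAS reporter units expressing chimeric NR–Gal4 fusions; 24 h compound exposure. Reporter mRNA quantified by RT-PCR, 6-FAM labelling, HpaI digestion and capillary electrophoresis; gain-of-signal fitted against DMSO baseline.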

[14] = biological target: human Peroxisome Proliferator-activated Receptor delta (PPARd), PPARD (gene 5467) (UniProt Q03181); assay: ATG_PPARd_TRANS: Attagene TRANS-FACTORIAL HepG2 Assay for human Peroxisome Proliferator-activated Receptor delta (PPARd) (AID 2283002)
How it was run: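 HepG2 cells transiently transfected with GAL4-UAS multiplexed reporter units driven by exogenous chimeric NR-GAL4 proteins; 24 h compound exposure. Reporter mRNA measured by RT-PCR, 6-FAM primer extension, HpaI digestion and capillary electrophoresis; gain of signal fitted relative to DMSO.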

Measured: AC50

Sequence of Peroxisome proliferator-activated receptor gamma (Homo sapiens) (P37231 whole entry, looked up, the tested form may be a part): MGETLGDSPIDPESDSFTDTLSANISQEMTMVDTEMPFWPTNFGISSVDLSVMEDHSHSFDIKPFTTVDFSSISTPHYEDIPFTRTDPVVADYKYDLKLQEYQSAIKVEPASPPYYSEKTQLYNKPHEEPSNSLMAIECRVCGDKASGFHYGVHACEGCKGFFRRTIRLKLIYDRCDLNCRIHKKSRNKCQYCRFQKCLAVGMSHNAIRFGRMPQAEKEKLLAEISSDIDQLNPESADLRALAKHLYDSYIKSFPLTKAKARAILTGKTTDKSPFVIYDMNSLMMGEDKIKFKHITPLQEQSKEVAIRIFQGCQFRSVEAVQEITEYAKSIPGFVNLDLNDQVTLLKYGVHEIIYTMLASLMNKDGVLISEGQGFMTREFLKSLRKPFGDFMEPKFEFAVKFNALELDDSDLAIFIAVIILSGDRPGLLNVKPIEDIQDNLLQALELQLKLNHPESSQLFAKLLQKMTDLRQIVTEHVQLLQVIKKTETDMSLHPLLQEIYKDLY
Sequence of human RAR-related Orphan Receptor gamma (RORg), RORC (gene 6097) (P51449 whole entry, looked up, the tested form may be a part): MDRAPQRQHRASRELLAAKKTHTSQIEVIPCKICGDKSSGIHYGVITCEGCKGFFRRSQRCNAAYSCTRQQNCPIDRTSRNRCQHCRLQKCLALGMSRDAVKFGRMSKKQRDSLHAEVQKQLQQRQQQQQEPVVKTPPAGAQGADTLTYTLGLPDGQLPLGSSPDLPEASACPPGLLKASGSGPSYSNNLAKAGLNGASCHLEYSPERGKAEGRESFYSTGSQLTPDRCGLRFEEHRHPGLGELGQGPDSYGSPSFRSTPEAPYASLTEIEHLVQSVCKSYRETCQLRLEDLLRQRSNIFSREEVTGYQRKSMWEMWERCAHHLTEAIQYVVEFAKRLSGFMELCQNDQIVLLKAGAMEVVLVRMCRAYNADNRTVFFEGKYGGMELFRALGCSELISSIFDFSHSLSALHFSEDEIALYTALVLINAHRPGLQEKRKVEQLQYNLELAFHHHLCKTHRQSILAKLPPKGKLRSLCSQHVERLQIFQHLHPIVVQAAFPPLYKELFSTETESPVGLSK
Sequence of human Peroxisome Proliferator-activated Receptor alpha (PPARa), PPARA (gene 5465) (Q07869 whole entry, looked up, the tested form may be a part): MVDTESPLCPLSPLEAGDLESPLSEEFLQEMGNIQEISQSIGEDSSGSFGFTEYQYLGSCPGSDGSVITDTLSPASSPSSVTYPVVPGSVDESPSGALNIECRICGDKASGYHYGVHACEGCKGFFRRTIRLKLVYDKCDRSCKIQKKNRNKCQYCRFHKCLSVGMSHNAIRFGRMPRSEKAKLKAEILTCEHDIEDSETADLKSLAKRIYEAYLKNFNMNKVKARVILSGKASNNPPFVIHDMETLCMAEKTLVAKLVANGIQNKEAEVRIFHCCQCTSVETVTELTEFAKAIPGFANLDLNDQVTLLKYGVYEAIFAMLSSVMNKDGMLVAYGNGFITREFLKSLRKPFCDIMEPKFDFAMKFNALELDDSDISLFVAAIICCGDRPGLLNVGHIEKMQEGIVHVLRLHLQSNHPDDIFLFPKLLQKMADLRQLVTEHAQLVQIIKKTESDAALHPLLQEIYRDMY
Sequence of human Retinoid X Receptor beta (RXRb), RXRB (gene 6257) (P28702 whole entry, looked up, the tested form may be a part): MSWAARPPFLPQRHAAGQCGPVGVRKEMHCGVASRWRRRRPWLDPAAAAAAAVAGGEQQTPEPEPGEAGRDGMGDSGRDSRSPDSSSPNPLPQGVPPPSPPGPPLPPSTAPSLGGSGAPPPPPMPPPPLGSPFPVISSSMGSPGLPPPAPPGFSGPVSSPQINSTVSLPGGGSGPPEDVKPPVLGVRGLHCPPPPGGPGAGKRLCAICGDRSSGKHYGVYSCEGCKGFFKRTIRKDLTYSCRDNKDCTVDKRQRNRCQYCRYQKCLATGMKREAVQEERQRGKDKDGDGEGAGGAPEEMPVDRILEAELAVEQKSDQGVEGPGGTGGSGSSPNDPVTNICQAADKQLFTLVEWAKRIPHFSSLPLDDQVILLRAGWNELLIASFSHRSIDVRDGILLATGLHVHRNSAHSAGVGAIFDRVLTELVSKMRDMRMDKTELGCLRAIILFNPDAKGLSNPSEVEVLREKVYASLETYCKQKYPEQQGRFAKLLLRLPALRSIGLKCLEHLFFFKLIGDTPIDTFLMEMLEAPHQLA
Sequence of Retinoic acid receptor RXR-alpha (Homo sapiens) (P19793 whole entry, looked up, the tested form may be a part): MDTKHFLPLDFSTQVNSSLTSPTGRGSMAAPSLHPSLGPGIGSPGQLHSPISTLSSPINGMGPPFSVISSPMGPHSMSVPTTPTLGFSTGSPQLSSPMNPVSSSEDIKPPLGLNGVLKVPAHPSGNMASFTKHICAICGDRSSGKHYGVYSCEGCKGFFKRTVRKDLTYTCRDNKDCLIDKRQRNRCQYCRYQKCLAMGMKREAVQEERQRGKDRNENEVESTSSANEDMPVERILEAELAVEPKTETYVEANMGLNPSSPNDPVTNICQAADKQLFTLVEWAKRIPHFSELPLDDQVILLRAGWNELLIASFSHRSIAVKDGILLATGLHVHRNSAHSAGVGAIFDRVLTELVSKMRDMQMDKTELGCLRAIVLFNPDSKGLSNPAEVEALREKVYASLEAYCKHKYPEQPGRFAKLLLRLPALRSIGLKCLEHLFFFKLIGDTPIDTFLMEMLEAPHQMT
Sequence of Cellular tumor antigen p53 (Homo sapiens) (P04637 whole entry, looked up): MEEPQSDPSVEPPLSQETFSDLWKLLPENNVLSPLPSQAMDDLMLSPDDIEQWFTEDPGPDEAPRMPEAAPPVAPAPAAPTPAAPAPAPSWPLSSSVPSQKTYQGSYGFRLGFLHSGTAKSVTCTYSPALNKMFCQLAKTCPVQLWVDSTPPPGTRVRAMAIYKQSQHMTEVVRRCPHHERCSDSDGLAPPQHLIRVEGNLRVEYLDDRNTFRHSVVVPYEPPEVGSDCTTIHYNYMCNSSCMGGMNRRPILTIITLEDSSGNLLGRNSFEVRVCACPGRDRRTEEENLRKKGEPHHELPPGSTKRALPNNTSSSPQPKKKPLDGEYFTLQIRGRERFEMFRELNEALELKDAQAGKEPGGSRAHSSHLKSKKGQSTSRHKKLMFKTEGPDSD
Sequence of human Retinoic Acid Receptor gamma (RARg), RARG (gene 5916) (P13631 whole entry, looked up, the tested form may be a part): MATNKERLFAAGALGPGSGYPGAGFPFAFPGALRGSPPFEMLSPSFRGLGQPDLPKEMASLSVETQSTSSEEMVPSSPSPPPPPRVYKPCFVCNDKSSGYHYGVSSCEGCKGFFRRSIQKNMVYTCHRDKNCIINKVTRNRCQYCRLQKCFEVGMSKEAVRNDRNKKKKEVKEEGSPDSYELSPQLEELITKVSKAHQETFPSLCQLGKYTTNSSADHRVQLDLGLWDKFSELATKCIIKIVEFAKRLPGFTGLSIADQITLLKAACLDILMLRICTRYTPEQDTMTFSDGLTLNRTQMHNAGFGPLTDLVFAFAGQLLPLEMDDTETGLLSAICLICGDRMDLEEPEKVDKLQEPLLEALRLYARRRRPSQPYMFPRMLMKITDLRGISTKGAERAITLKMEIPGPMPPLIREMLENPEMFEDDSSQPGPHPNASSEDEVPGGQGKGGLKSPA
Sequence of human Peroxisome Proliferator-activated Receptor delta (PPARd), PPARD (gene 5467) (Q03181 whole entry, looked up, the tested form may be a part): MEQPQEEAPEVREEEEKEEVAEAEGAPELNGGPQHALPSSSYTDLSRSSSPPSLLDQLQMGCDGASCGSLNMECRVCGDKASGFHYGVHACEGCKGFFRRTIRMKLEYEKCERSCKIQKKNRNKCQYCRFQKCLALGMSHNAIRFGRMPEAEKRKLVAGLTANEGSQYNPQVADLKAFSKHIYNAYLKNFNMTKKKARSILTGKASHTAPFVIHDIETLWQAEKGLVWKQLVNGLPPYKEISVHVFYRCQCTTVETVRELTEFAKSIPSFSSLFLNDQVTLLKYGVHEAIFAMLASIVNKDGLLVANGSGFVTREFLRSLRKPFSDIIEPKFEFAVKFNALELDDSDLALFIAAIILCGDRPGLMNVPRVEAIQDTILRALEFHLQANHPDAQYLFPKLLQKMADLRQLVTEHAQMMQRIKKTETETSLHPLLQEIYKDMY
Sequence of human RAR-related Orphan Receptor beta (RORb), RORB (gene 6096) (Q92753 whole entry, looked up, the tested form may be a part): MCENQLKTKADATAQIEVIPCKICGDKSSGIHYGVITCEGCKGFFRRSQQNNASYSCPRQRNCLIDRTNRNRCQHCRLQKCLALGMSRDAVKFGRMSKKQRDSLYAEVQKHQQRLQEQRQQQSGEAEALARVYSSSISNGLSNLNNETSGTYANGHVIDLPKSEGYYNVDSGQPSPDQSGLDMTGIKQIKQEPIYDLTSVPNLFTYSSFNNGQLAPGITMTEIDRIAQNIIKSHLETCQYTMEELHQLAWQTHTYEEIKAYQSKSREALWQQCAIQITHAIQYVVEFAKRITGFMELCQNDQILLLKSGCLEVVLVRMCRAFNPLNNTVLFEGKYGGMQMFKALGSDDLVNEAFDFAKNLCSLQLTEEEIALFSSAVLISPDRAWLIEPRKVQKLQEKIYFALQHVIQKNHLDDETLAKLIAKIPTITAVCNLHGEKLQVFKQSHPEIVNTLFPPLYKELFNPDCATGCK
Sequence of Nuclear receptor subfamily 1 group I member 2 (Homo sapiens) (O75469 whole entry, looked up, the tested form may be a part): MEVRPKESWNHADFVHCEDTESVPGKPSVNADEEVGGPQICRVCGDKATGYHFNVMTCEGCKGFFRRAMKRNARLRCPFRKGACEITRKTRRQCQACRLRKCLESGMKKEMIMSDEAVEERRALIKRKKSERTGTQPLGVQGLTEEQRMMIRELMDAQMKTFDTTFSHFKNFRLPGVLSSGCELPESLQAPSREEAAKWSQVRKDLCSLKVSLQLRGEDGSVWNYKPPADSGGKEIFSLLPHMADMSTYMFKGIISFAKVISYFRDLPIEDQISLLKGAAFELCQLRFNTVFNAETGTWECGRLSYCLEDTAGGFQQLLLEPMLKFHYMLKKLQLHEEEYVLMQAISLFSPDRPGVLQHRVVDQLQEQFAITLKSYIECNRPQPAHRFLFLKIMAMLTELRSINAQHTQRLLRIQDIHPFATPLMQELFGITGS

CCC[CH2][Sn]([CH2]CCC)([CH2]CCC)[CH2]CCC
active: [1] 5.43 µM | [2] 11.1 µM | [3] 18.5 µM | [5] 3.29 µM | [6] 9.24 µM | [8] 0.866 µM | [9] 0.0334 µM
inactive: [4] | [7]

Cc1cc(Cl)ccc1O
inactive: [2] | [3] | [4] | [10] | [5] | [6] | [8]
active: [1] 37.1 µM | [9] 100 µM

BrCC(Br)c1ccccc1 (configuration not stated)
inactive: [1] | [2] | [3] | [4] | [5] | [11] | [12] | [8]

Cl[C@H]1OCCO[C@@H]1Cl
not listed: [10] | [14]
inactive: all other assays above

CCCCCCCCCCBr
active: [1] 68.6 µM | [5] 19.8 µM | [9] 100 µM
not listed: [7] | [11] | [13] | [14]
inactive: all other assays above

C=CCOC(F)(C(F)(F)F)C(F)(F)F
inactive: [1] | [2] | [3] | [4] | [14] | [5] | [8]

CCCSP(=S)(OCC)Oc1ccc(SC)cc1 (configuration not stated)
inactive: [1] | [2] | [3] | [4] | [9]
active: [5] 15.2 µM | [6] 3.65 µM

O=C(NC(=O)c1c(F)cccc1F)Nc1cc(Cl)c(OC(F)(F)C(F)C(F)(F)F)cc1Cl (configuration not stated)
active: [1] 73 µM
not listed: [10] | [12] | [13] | [14]
inactive: all other assays above

CN(N=O)C(N)=O
inactive: [1] | [2] | [3] | [4] | [5] | [6] | [7] | [9]

N#Cc1ccc(Cl)cc1
not listed: [5] | [10] | [13]
inactive: all other assays above

Clc1cnc(Oc2ccc(Oc3ncc(Cl)cc3Cl)cc2)c(Cl)c1
inactive: [1] | [2] | [3] | [4] | [11]
active: [6] 7.48 µM

CCOP(=S)(OCC)Oc1ccc(Cl)cc1Cl
active: [1] 43.7 µM | [6] 3.85 µM | [9] 27.6 µM
not listed: [4] | [7] | [10] | [13]
inactive: all other assays above
